The results in this text go back to PubChem BioAssay.

A number with no mark means an inactive call. Active and inactive are the calls of the source. Rule as the data show it: active = fold change permeability below about 0.7 or above about 1.3; inactive = in between.

The test in a line: modulators of brain endothelial barrier permeability, primary screen, cell-based, FITC-avidin fluorescence, HTS (AID 1963498). Also: test concentration not given here. The conditions noted are these: actives lie on both sides.
Regarding `Oc1ccc2ccccc2c1SSc1c(O)ccc2ccccc12`, the fold change permeability was 1.6 (active).

`CC1(C)OC(=O)C(c2cccc(F)c2)=C1c1ccc(S(C)(=O)=O)cc1`: the fold change permeability is 0.9. The result for `CNC(=O)c1cc2c(cn1)[nH]c1ccccc12` reads 0.8. The result for `O=C(O)Cn1c(C(=O)Nc2nc(-c3ccccc3Cl)cs2)cc2ccccc21` reads 1.3 (active); that for `COc1cc2c(CCNC(C)=O)c[nH]c2cc1O`, 1.1.

Turning to `CC(C)(C)c1ccc(C(=O)Nc2ccc(Nc3ccccc3)cc2)cc1`, the fold change permeability was 1.

For `CC(C)(C)c1cc(/C=C(\C#N)C(N)=S)cc(C(C)(C)C)c1O`, the fold change permeability was 1.5 (active).

Turning to `O=C(CCCN1CCC(O)(c2ccc(Cl)cc2)CC1)c1ccc(F)cc1`, the fold change permeability was 1.2.

As for `NC(N)=NCc1cccc(I)c1`, the fold change permeability is 0.9. As for `O=[N+]([O-])c1ccc(CSc2ncnc3c2ncn3[C@@H]2O[C@H](CO)[C@@H](O)[C@H]2O)cc1`, the fold change permeability was 0.8. Next, `Cc1ncc(-c2c[nH]c3ccccc23)o1`: 1.2; `CCN1CCCC1CNC(=O)c1cc(S(N)(=O)=O)ccc1OC` (stereo not given): 0.7 (active); `CN(C)C(=O)Oc1cccc([N+](C)(C)C)c1`: 0.8. The result for `C#CC(N)CCC(=O)O` (stereo not given) reads 1.1; that for `C[C@H](NC(=O)CNC(=O)c1cccc(Cl)c1)c1ccccc1`, 1.1; that for `O=C(O)c1cc2cc(Cc3cccnc3)ccc2o1`, 0.8. The result for `C[C@@H](N)C1CCC(C(=O)Nc2ccncc2)CC1` (stereo not given in full) reads 1.2; that for `C=CCN1CCc2c(cc(O)c(O)c2Cl)C(c2ccccc2)C1` (stereo not given), 1; that for `Nc1nc(OCc2cc(Br)cs2)c2[nH]cnc2n1`, 1.5 (active). With `NC(N)=S`, the fold change permeability is 1.3 (active). The result for `Cc1ccc(CNCC2(F)CCN(C(=O)c3ccc(F)c(Cl)c3)CC2)nc1` reads 1.3 (active); that for `NCc1c[nH]c(=S)n1[C@H]1CCc2c(F)cc(F)cc2C1`, 1.4 (active). The result for `Cc1ccc(S(=O)(=O)Nc2ccccc2N2CCCCC2)s1` reads 1; that for `CC(CN1c2ccccc2Sc2ccccc21)N(C)C` (stereo not given), 1.2; that for `CN(C)CCOC(=O)COc1ccc(Cl)cc1`, 0.9. Next, `O=C1NC(c2cccc([N+](=O)[O-])c2)=CCN1c1ccccc1O`: 0.9.

Regarding `CCN(CC)CCOc1ccc(/C(=C(/Cl)c2ccccc2)c2ccccc2)cc1`, the fold change permeability was 1.2. Next, `Cn1ccc2cc3c(cc21)CCN3C(=O)Nc1cccnc1`: 1.4 (active); `NC[C@@H]1O[C@H](C23CC4CC(CC(C4)C2)C3)Cc2c1ccc(O)c2O`: 1.1. The result for `COc1cc(C(=O)OCCCN2CCCN(CCCOC(=O)c3cc(OC)c(OC)c(OC)c3)CC2)cc(OC)c1OC` reads 1.5 (active). The result for `NC(=O)N1c2ccccc2C=Cc2ccccc21` reads 1.1; that for `C/C(=C\c1ccc(C(=O)O)cc1)c1ccc2c(c1)C(C)(C)CCC2(C)C`, 1.7 (active); that for `NCCCC(=O)O`, 0.8. With `COc1cc2ncnc(Nc3cccc(Br)c3)c2cc1OC`, the fold change permeability was 1.1. For the molecule `CCCCc1ncc(/C=C(\Cc2cccs2)C(=O)O)n1Cc1ccc(C(=O)O)cc1`, the fold change permeability is 0.9. The result for `COc1cccc(NC(=O)/C=C/c2ccc(Cl)cc2)c1` reads 1.1. The result for `Clc1ccc(N2CCN(Cc3cc4ccccn4n3)CC2)cc1` reads 1.3 (active); that for `CC(=O)O[C@H]1Cc2ccccc2N(C(N)=O)c2ccccc21`, 1.8 (active); that for `Cc1cc(C)nc(SCC(=O)Nc2ncc(Cc3cccc4ccccc34)s2)n1`, 1.4 (active). The result for `CCC(NC(C)C)C(O)c1ccc(O)c(O)c1` (stereo not given) reads 1.9 (active).
